# Assay results from publication PMC11062922 (Nature Chemical Biology, 2023).
# Like-named read-outs stand apart in the source and are kept apart here.
# Legend:
# Set-up in all cases: species or system human, MV4-11 + K-562 + COLO205 + SK-N-BE2 + OVCAR-8
# ABL2 = details: read-out: apparent Kd, compound concentrations: 100 nM and 1000 nM (sheet 'Samples'), n = 1
# BCR = details: read-out: apparent Kd, compound concentrations: 100 nM and 1000 nM (sheet 'Samples'), n = 1
# BUB1 = details: read-out: apparent Kd, compound concentrations: 100 nM and 1000 nM (sheet 'Samples'), n = 1
# CDK5 = details: read-out: apparent Kd, compound concentrations: 100 nM and 1000 nM (sheet 'Samples'), n = 1
# HCK = details: read-out: apparent Kd, compound concentrations: 100 nM and 1000 nM (sheet 'Samples'), n = 1
# JAK1 = details: read-out: apparent Kd, compound concentrations: 100 nM and 1000 nM (sheet 'Samples'), n = 1
# MAP3K11 = details: read-out: apparent Kd, compound concentrations: 100 nM and 1000 nM (sheet 'Samples'), n = 1
# MAP4K1 = details: read-out: apparent Kd; compound concentrations: 100 nM and 1000 nM (sheet 'Samples'), CATDS: 8.9293608568362503E-3; n = 1
# TNK1 = details: read-out: apparent Kd, compound concentrations: 100 nM and 1000 nM (sheet 'Samples'), n = 1
# EPHB2 = details: read-out: apparent Kd, compound concentrations: 100 nM and 1000 nM (sheet 'Samples'), n = 1
# EPHB4 = details: read-out: apparent Kd, compound concentrations: 100 nM and 1000 nM (sheet 'Samples'), n = 1
# ROCK1 = details: read-out: apparent Kd; compound concentrations: 100 nM and 1000 nM (sheet 'Samples'), CATDS: 3.6596827517009503E-2; n = 1
# JAK2 = details: read-out: apparent Kd, compound concentrations: 100 nM and 1000 nM (sheet 'Samples'), n = 1
# PRKX = details: read-out: apparent Kd, compound concentrations: 100 nM and 1000 nM (sheet 'Samples'), n = 1
# ACAD11 = details: read-out: apparent Kd, compound concentrations: 100 nM and 1000 nM (sheet 'Samples'), n = 1
# CSNK1E = details: read-out: apparent Kd; compound concentrations: 100 nM and 1000 nM (sheet 'Samples'), CATDS: 8.1899018563860101E-2; n = 1
# MAPK14 = details: read-out: apparent Kd, compound concentrations: 100 nM and 1000 nM (sheet 'Samples'), n = 1
# PIK3CG = details: read-out: apparent Kd; compound concentrations: 100 nM and 1000 nM (sheet 'Samples'), CATDS: 8.5012457956318496E-3; n = 1
# TGFBR2 = details: read-out: apparent Kd; compound concentrations: 100 nM and 1000 nM (sheet 'Samples'), CATDS: 0.33092190258733201; n = 1
smiles,measurement,setting,value
COc1ccc(Nc2ncc(C#N)c(Nc3ccccc3C(N)=O)n2)cc1N1CCN(C)CC1.Cl [GSK1558669A],potency estimated from few doses,ABL2; CATDS: 8.4087803089845196E-3,334 nM
same,potency estimated from few doses,BCR; CATDS: 1.27803345453226E-2,96.9 nM
same,potency estimated from few doses,BUB1; CATDS: 6.2718506729186104E-3,1300 nM
same,potency estimated from few doses,CDK5; CATDS: 1.3495473564992901E-2,85 nM
same,potency estimated from few doses,HCK; CATDS: 7.9271656911812094E-3,417 nM
same,potency estimated from few doses,JAK1; CATDS: 1.7272230930398098E-2,49.5 nM
same,potency estimated from few doses,MAP3K11; CATDS: 2.8050644020512099E-2,20.5 nM
same,potency estimated from few doses,MAP4K1,270 nM
same,potency estimated from few doses,TNK1; CATDS: 3.9834731570335402E-2,11.9 nM
CN(c1ccc(NC(=O)Nc2cccc(Cl)c2)cc1)c1ccnc(N)n1.Cl [GW830707A],potency estimated from few doses,ABL2; CATDS: 3.1249349132144801E-2,18.9 nM
same,potency estimated from few doses,BCR; CATDS: 2.64796261985909E-2,26.5 nM
same,potency estimated from few doses,EPHB2; CATDS: 3.95108410825031E-2,12.4 nM
same,potency estimated from few doses,EPHB4; CATDS: 6.0687941062208699E-2,6.3 nM
same,potency estimated from few doses,ROCK1,14.2 nM
same,potency estimated from few doses,TNK1; CATDS: 0.104039802479183,3.01 nM
Clc1cc(Cl)cc(Nc2ccnc(Nc3cc(Cl)cc(Cl)c3)n2)c1 [GSK175726A],potency estimated from few doses,ABL2; CATDS: 0.155143101703651,7.68 nM
same,potency estimated from few doses,BCR; CATDS: 1.5030836072921499E-2,242 nM
same,potency estimated from few doses,EPHB2; CATDS: 1.9895433949459099E-2,134 nM
same,potency estimated from few doses,EPHB4; CATDS: 2.29851767560591E-2,103 nM
same,potency estimated from few doses,HCK; CATDS: 1.3478571983596799E-2,316 nM
same,potency estimated from few doses,JAK2; CATDS: 2.01521439750539E-2,131 nM
same,potency estimated from few doses,PRKX; CATDS: 1.0278626389666701E-2,722 nM
same,potency estimated from few doses,TNK1; CATDS: 5.9656473094293803E-2,24.9 nM
CCOC(=O)N1CCC(n2cnc(-c3ccc(F)cc3)c2-c2ccnc(N)n2)CC1 [SB-219952],potency estimated from few doses,ABL2; CATDS: 1.2118968768927599E-2,552 nM
same,potency estimated from few doses,ACAD11; CATDS: 8.6091938729062605E-3,1330 nM
same,potency estimated from few doses,BUB1; CATDS: 8.9704944978388403E-3,1170 nM
same,potency estimated from few doses,CSNK1E,27.3 nM
same,potency estimated from few doses,EPHB2; CATDS: 1.57002336523176E-2,329 nM
same,potency estimated from few doses,EPHB4; CATDS: 1.53468623139909E-2,344 nM
same,potency estimated from few doses,HCK; CATDS: 1.02495423413253E-2,814 nM
same,potency estimated from few doses,MAP3K11; CATDS: 1.0131438391308501E-2,838 nM
same,potency estimated from few doses,MAPK14; CATDS: 3.3048485919856201E-2,97.1 nM
same,potency estimated from few doses,TNK1; CATDS: 1.30567209660681E-2,472 nM
Cl.Nc1c(C(=O)c2cccc(C#CCN3CCCCC3)c2)cnn1-c1ccc(F)cc1 [RO1154461-001],potency estimated from few doses,ABL2; CATDS: 1.9255632348685402E-2,323 nM
same,potency estimated from few doses,BCR; CATDS: 1.8870015548456399E-2,336 nM
same,potency estimated from few doses,BUB1; CATDS: 1.00986377445768E-2,1860 nM
same,potency estimated from few doses,EPHB2; CATDS: 2.8724117835498601E-2,156 nM
same,potency estimated from few doses,EPHB4; CATDS: 3.5435159362778398E-2,111 nM
same,potency estimated from few doses,HCK; CATDS: 1.18075673820272E-2,1060 nM
same,potency estimated from few doses,JAK1; CATDS: 1.11252993768114E-2,1290 nM
same,potency estimated from few doses,JAK2; CATDS: 2.2434778262680002E-2,240 nM
same,potency estimated from few doses,TNK1; CATDS: 4.5946833879509097E-2,75.5 nM
O=C1N=C(NCCc2ccc(Cl)cc2)S/C1=C\c1ccc2ncccc2c1 [RO4498479-000],potency estimated from few doses,ABL2; CATDS: 1.7069961948359198E-2,201 nM
same,potency estimated from few doses,ACAD11; CATDS: 8.46933106207029E-3,852 nM
same,potency estimated from few doses,BCR; CATDS: 1.6408594866795901E-2,215 nM
same,potency estimated from few doses,BUB1; CATDS: 7.8507646745445397E-3,1070 nM
same,potency estimated from few doses,EPHB2; CATDS: 1.7636169639023699E-2,191 nM
same,potency estimated from few doses,EPHB4; CATDS: 2.15431657098582E-2,141 nM
same,potency estimated from few doses,HCK; CATDS: 1.17279601666646E-2,393 nM
same,potency estimated from few doses,JAK1; CATDS: 7.5180270628035497E-3,1240 nM
same,potency estimated from few doses,MAP3K11; CATDS: 8.9469693791647507E-3,733 nM
same,potency estimated from few doses,PIK3CG,843 nM
same,potency estimated from few doses,PRKX; CATDS: 9.1029786610764794E-3,700 nM
same,potency estimated from few doses,TNK1; CATDS: 1.8006750719606699E-2,185 nM
Cc1ccc(Nc2ccnc(Nc3ccc4c(c3)CS(=O)(=O)C4)n2)cc1O.Cl [GW579362A],potency estimated from few doses,ABL2; CATDS: 4.4791805431594098E-2,448 nM
same,potency estimated from few doses,BCR; CATDS: 4.5785194143174703E-2,428 nM
same,potency estimated from few doses,CDK5; CATDS: 3.4142296648309298E-2,844 nM
same,potency estimated from few doses,MAP3K11; CATDS: 2.6959638591647499E-2,1770 nM
same,potency estimated from few doses,MAPK14; CATDS: 2.9505107428945899E-2,1290 nM
same,potency estimated from few doses,TGFBR2,13.2 nM
